High-throughput results: PubChem, Broad Institute
In the library only some 2.2% were active in any assay of this set; here they are far more common.
Shn3 3UTR inh = reduction of Shn3 3'UTR firefly luciferase signal, primary screen, Schnurri-3 inhibitor project, cell-based, Clone20 osteoblasts, set 2; Clone20 osteoblast Shn3 3'UTR firefly luciferase, 24 h; inhibition, % at 12.5 µM; 360,000 compounds, 0.52% hits; AID 588674, 2011;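 active = mean inhibition of at least 75% with every replicate also reaching 75%; inconclusive = mean inhibition at least 75% but some replicate below; inactive = mean inhibition below 75%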;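 note: 0% = median of neutral control wells and 100% = pilot-screen positive control compound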
LGR2 antag = inhibitors of bursicon-induced LGR2 CRE-luciferase signal, primary screen, cell-based, HEK293, CRE-luciferase reporter, bursicon stimulation | AID 720647, 2013 | inhibition, % at 9.99 µM | bursicon-stimulated, 4 h | Drosophila bursicon receptor LGR2 (rickets) | 380,000 compounds, 0.35% hits;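 active = drop in luminescence signal, shown as inhibition above about 50% in the replicate tests, limit read from the data, passing the limit was not always enough; inconclusive = probably only some replicates passing the limit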;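 note: agonist challenge used bursicon conditioned medium at about half maximal strength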
EWS-Fli inh = EWS/Fli-driven NR0B1 reporter inhibitors, primary screen, A673 cells, NR0B1 luciferase, luminescence, MLPCN library. inhibition, % at 12.6 µM. AID 651661, 2012. 350,000 compounds, 0.67% hits. viability-normalised;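 active = mean inhibition of at least 50% after viability correction, with every replicate also passing that limit; inconclusive = mean reaches 50% but only one of two replicates passes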;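 note: firefly luciferase signal divided by Alamar Blue viability fluorescence both relative to DMSO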
LMP1 NFkB inh = EBV LMP1-driven NF-kappaB luciferase reporter inhibitors, primary screen, cell-based, luminescence, single point | LMP1-induced NF-kappaB luciferase reporter cells | inhibition, % at 12.5 µM | 350,000 compounds, 0.69% hits | AID 504558, 2011; in the data active = inhibition above about 41%; inconclusive = no clear call, values can overlap the other calls;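 note: 0% = neutral control wells and 100% = reference inhibitor control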
MITF TRPM1 inh = inhibitors of MITF-dependent TRPM1 promoter reporter, primary screen, cell-based, SK-MEL-5, single point, luciferase; inhibition, % at 12.5 µM; SK-MEL-5 TRPM1 promoter luciferase, 24 h; 330,000 compounds, 0.83% hits; AID 488899, 2010;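 active = mean inhibition across replicates of 60% or more, whatever share of single replicates reaches that level; inconclusive = some that reach 60%, reason not given; inactive = mean inhibition across replicates below 60%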
PAX8 reporter = inhibitors of PAX8-driven TPO luciferase reporter, primary screen, RMG-I cells, single concentration | SteadyGlo, 24 h | inhibition, % at 12.6 µM | 360,000 compounds, 1.2% hits | AID 652154, 2013;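 active = mean replicate inhibition at least 60% with every replicate also reaching 60%; inconclusive = only one of the two criteria is met; inactive = mean below 60% and not all replicates reaching 60%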;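 note: luciferase light reporting Pax8 driven TPO promoter activity; plate controls were median of neutral control wells for no effect and mitoxantrone controls for full effect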
The depositor's hits bear a star; u = inconclusive; x = no result shown; ! = not confirmed by another sample.

SMILES	Shn3 3UTR inh	LGR2 antag	EWS-Fli inh	LMP1 NFkB inh	MITF TRPM1 inh	PAX8 reporter
COc1ccc2c(c1)c1ncn(CCN3CCCC3)c(=O)c1n2C	-26.8	x	x	-2.9	4.4	x
CO[C@H]1CN(C)C(=O)c2ccc(NS(=O)(=O)c3ccccc3)cc2OC[C@@H](C)N(Cc2cccnc2)C[C@H]1C	x	14.0	-6.8	x	x	4.4
COc1ccc2c(c1)C(=O)N1[C@H]3c4cc(C)ccc4OC[C@@H]3[C@H](c3ccccc3)[C@]1(C)C(=O)N2	0.0	3.1	64.1*	38.3	28.0	23.0
CO[C@H]1CN(C)C(=O)c2cc(NC(=O)Nc3ccccc3)ccc2OC[C@H](C)N(C(=O)CC2CC2)C[C@@H]1C	x	-7.1	5.7	x	x	4.8
CCCNC(=O)[C@@H]1[C@@H](CO)[C@@H]2Cn3c(ccc(C4=CCCC4)c3=O)[C@@H]2N1CCC	x	10.6	-8.7	x	x	7.4
Cc1cc2c(=Cc3ccc(N(C)C)cc3)c3ccccc3n2[n+]1C	77.9	49.6	31.9	23.5	100.5*	x
COc1ccc(/C=N/NC(=O)COc2ccccc2-c2ccccc2)cc1	-27.8	-6.5	x	74.1*	30.8	74.0*
C[C@@H]1CCCCO[C@H](CN(C)C(=O)NC2CCCCC2)[C@@H](C)CN([C@H](C)CO)C(=O)c2cc(NC(=O)Nc3ccc(C(F)(F)F)cc3)ccc2O1	x	10.7	4.1	x	x	-1.7
COc1ccc(NC(=O)CN2C(=O)NC(C)(c3ccc(C)cc3)C2=O)c([N+](=O)[O-])c1 (stereo unspecified)	1.8	10.2	11.4	51.2*	-34.4	7.1
Cc1noc(C)c1NC(=O)Nc1ccc2c(c1)C(=O)N([C@H](C)CO)C[C@H](C)[C@@H](CN(C)C)OCCCC[C@@H](C)O2	x	11.5	-11.3	x	x	-19.4
CCCOc1ccc(C(=O)N/N=C/c2c[nH]c3ccc(Br)cc23)cc1	-13.8	2.5	3.2	4.5	8.9	-12.5
COc1ccccc1C#Cc1ccc2c(c1)O[C@@H](CN(C)Cc1ccncc1)[C@H](C)CN([C@@H](C)CO)S2(=O)=O	x	41.4	33.5	x	x	101.3*
COc1ccc(/C=N/N=C/c2ccc(OC)c(O)c2)cc1O	-2.7	x	x	4.9	-3.9	x
CN1CCN(C(=S)Nc2ccc(Cl)c(Cl)c2)CC1	22.3	8.7	-0.2	5.3	-8.4	126.2*
Cc1ccc(S(=O)(=O)N(C)C[C@H]2OCc3cnnn3CCCC(=O)N([C@@H](C)CO)C[C@H]2C)cc1	-13.3	7.1	5.1	5.2	x	62.2*!
COc1ccccc1C#Cc1ccc2c(c1)O[C@H](CN(C)Cc1ccccc1)[C@@H](C)CN([C@@H](C)CO)S2(=O)=O	x	0.7	10.2	x	x	x
CN(C)CC1CC/C(=C\c2ccc(O)cc2)C1=O (stereo unspecified)	89.9*	9.2	43.8	-36.5	x	49.2
COc1ccc(CN(C)C[C@H]2OCCCC[C@@H](C)Oc3ccc(NC(=O)c4ccccc4)cc3C(=O)N([C@H](C)CO)C[C@H]2C)cc1	x	11.3	1.6	x	x	-33.1
CN1c2ccc(-c3ccccc3)cc2[C@@H]2[C@@H](CCN2C(=O)NC2CCCCC2)[C@@H]1CO	x	14.2	4.2	x	x	81.3*
Nc1ncccc1OCc1cccc(C(F)(F)F)c1	-7.3	-14.7	-6.2	-10.0	1.6	-3.9
C[C@H]1CN([C@@H](C)CO)C(=O)Cc2cc(NS(=O)(=O)c3ccc(F)cc3)ccc2O[C@@H]1CN(C)C	x	-13.8	5.3	x	x	-8.3
O=C(Oc1c(CN2CCOCC2)cc(Cl)c2cccnc12)c1ccc(F)cc1	60.4	x	x	58.4*	64.5*	x
COc1ccc(S(=O)(=O)Nc2ccc3c(c2)C(=O)N([C@@H](C)CO)C[C@H](C)[C@@H](CN(C)S(=O)(=O)c2ccc(Cl)cc2)OCCCC[C@H](C)O3)cc1	x	10.6	20.8	x	x	64.9*
Cc1cc(C)c2sc(NC(=O)C3CC3)nc2c1	-35.0	x	-38.1	48.3*	-4.2	-22.9
CN1c2ccc(-c3ccccc3)cc2[C@@H]2[C@@H](CCN2C(=O)Cc2ccccc2)[C@@H]1CO	x	7.6	11.9	x	x	35.3
SMILES	Shn3 3UTR inh	LGR2 antag	EWS-Fli inh	LMP1 NFkB inh	MITF TRPM1 inh	PAX8 reporter
CC1=C(C(=O)N2CCC=CC2=O)Cc2ccccc21	x	x	12.1	x	x	95.4*
C[C@@H]1CN([C@H](C)CO)S(=O)(=O)c2ccc(C#CC(C)(C)O)cc2O[C@@H]1CN(C)Cc1ccc(-c2ccccc2)cc1	x	28.5	26.8	x	x	x
COc1ccc(NC(=O)Nc2ccc3c(c2)CC(=O)N([C@@H](C)CO)C[C@@H](C)[C@H](CN(C)Cc2ccc(-c4ccccc4)cc2)O3)cc1	x	14.5	23.9	x	x	74.9*
Cc1ccccc1Cn1cnc2c(cnn2C(C)(C)C)c1=O	-8.6	12.6	x	7.4	-9.6	x
CN1CCN(C(=O)C[C@@H]2CC[C@H](NC(=O)Cc3ccccn3)[C@@H](CO)O2)CC1	x	10.2	-2.0	x	x	15.2
Clc1ccc2c(c1)C(N1CCNCC1)Cc1ccccc1S2 (stereo unspecified)	-6.7	x	x	-19.3	94.2*	x
COc1ccc(NC(=O)Nc2ccc3c(c2)CC(=O)N([C@@H](C)CO)C[C@H](C)[C@H](CN(C)Cc2ccc(-c4ccccc4)cc2)O3)cc1	x	-5.0	9.1	x	x	22.4
OCC1OC(n2cnc3c(NCc4ccccc4O)ncnc32)C(O)C1O (stereo unspecified)	77.2	18.2	-3.4	37.6	59.4	109.1*
Fc1ccc(-c2ccc(C3[C@@H]4CN(Cc5cccc(F)c5)C[C@H]3N4)cc2)cc1 (stereo partly specified)	x	13.0	-11.4	x	x	26.7
C#CCOCCOCCOCCNc1nc(N2CCN(C(=O)CCCCCCCCCCNC(=O)Cn3cc(CCCCCN)nn3)CC2)nc(N2CCN(C(=O)CCCCCCCCCCNC(=O)[C@H]([C@@H](C)CC)n3cc(CCCCCN)nn3)CC2)n1	78.9	x	x	-1.0	96.5*	x
O=C(Nc1nc2ccccc2[nH]1)c1ccc(Cl)cc1	3.3	57.4*	53.4*	-2.7	2.4	-25.1
O=C1C(=C(I)I)c2ccccc2-c2ccccc21	97.7*	102.5*	58.2*	12.0	98.8*	127.7*
COc1ccc(-c2cc(C(F)F)n3ncc(C(=O)N4CCc5ccccc54)c3n2)cc1	26.9	-12.8	57.2*	19.1	21.7	-16.0
Cc1ccc(S(=O)(=O)N(C)C[C@H]2Oc3ccc(NS(=O)(=O)c4ccc(F)cc4)cc3CC(=O)N([C@H](C)CO)C[C@@H]2C)cc1	x	19.5	1.8	x	x	-4.6
COc1ccccc1C#Cc1ccc2c(c1)O[C@H](CN(C)Cc1ccncc1)[C@@H](C)CN([C@@H](C)CO)S2(=O)=O	x	29.2	14.0	x	x	93.4*
OC[C@H]1[C@@H](c2ccc(C#CC3CC3)cc2)[C@@H]2CN(CCC(F)(F)F)CCCCN12	x	x	-0.9	x	x	-6.0
Cc1n[nH]c(C)c1CCC(=O)N/N=C/c1c(C)[nH]c2ccccc12	x	7.1	27.0	-8.2	6.3	85.1*
